High-throughput results from PubChem.
Only some compounds are listed: those with a hit (about 9.9% of all), similar ones and a draw of the others.
KB-3-1 tox: qHTS assay for MDR1-selective chemotherapeutics: Primary screen using the parental adenocarcinoma cell KB-3-1. KB-3-1 viability, CellTiter-Glo ATP luminescence, 72 h. Potency, µM (series often up to 46.1 µM), hits mostly cytotoxic. 400,000 tested, 1.4% active; also: potency is read from the fitted curve at half-maximal effect; % is scaled to controls: 0 for no effect and ±100 for the full control effect; nearly all actives have a fitted effect of over 60% in size
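Here the drug-naive KB-3-1 line serves as comparator for MDR sub-line selectivity; cells received compound titrations, 72 h at 37 °C, then CellTiter-Glo readout.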
KB-V1 MDR tox: qHTS assay for MDR1-selective chemotherapeutics: Primary screen using the drug-selected MDR subline cells KB-V1 | KB-V1 MDR cells viability, CellTiter-Glo, 72 h | Potency, µM (series often up to 46.1 µM), hits mostly cytotoxic | 400,000 tested, 3.4% active | AID 1347076, 2019; also: potency is read from the fitted curve at half-maximal effect; % is scaled to controls: 0 for no effect and ±100 for the full control effect; nearly all actives have a fitted effect of over 60% in size
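Drug-selected KB-V1 cells, grown in DMEM lacking phenol red with 10% FBS, receive compound titrations; after three days at 37 degrees C, surviving cell ATP is quantified by CellTiter-Glo luminescence and responses normalized and curve-fitted.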
SW480 rereplic: A quantitative high throughput screen for small molecules that induce DNA re-replication in SW480 colon adenocarcinoma cells; SW480 DNA re-replication, Hoechst DNA content imaging, 48 h; Potency, µM (series often up to 46.1 µM), for the others: top-dose re-replication activation, actives largely listed as activators; 340,000 tested, 1.8% active; AID 624297, 2012; also: potency is read from the fitted curve at half-maximal effect; % of control where 0% means no effect; nearly all actives have a fitted effect of over 55% in size
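SW480 cells exposed to compounds for 48 hr at 37 C, 5% CO2, then Hoechst-stained 40 min. Nuclear DNA content imaged by fluorescence scanning (405 nm excitation, 500-530 nm emission); re-replication scored as increased high-intensity nuclei.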
MCF10A rereplic: A quantitative high throughput screen for small molecules that induce DNA re-replication in MCF 10a normal breast cells. MCF 10A DNA re-replication, Hoechst nuclear intensity, 48 h. Potency, µM (series often up to 46.1 µM), without a hit: at the top dose activity, positive = re-replication, actives largely listed as activators. 350,000 tested, 2.9% active; also: potency is read from the fitted curve at half-maximal effect; % of control where 0% means no effect; nearly all actives have a fitted effect of over 50% in size
IL-1B inflam inh: qHTS for Inhibitors of Inflammasome Signaling: IL-1-beta AlphaLISA Primary Screen; THP-1 LPS/ATP IL-1B secretion, AlphaLISA, 16 h; stronger effect = lower value; AID 743279, 2014; activity change, % at 57.5 µM; 360,000 tested, 4.7% active; in the data active = activity change below about -50%; inconclusive = mostly about -30% to -49%; also: % is scaled to controls: 0 for no effect and ±100 for the full control effect
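THP-1 cells pretreated 1 hr with compounds (up to 57.5 uM final), then stimulated with LPS (250 ng/mL final) plus ATP (1.25 mM final); secreted IL-1B measured by AlphaLISA after 16 hr, decreased signal indicating inhibition.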
Numbers without * were called inactive; i = inactive; u = inconclusive; x = no result given; ! = not active in a repeat; [ ] = another dose, or the depositor's remark. Unless noted, calls follow the shape of the dose curve; as a rule, active = well fitted curve in the direction sought with a large enough effect; inconclusive = small, poorly fitted or top-dose-only effect, or another doubt; inactive = no such curve, though single readings can be large; an effect the other way counts as inactive or inconclusive.

SMILES	KB-3-1 tox	KB-V1 MDR tox	SW480 rereplic	MCF10A rereplic	IL-1B inflam inh
Cc1cc(C)n(-c2nc(SCCN(C)C)c3c4c(sc3n2)CCCC4)n1	i	i	u	u	-77.5*
O=[N+]([O-])c1cc(S(=O)(=O)Nc2ccc(Cl)cc2)ccc1N/N=C/c1ccncc1	i	i	4.4%	4.11µM*	-6.4
COCCN(C(=O)COC(=O)/C=C/c1nc2ccccc2s1)c1c(N)n(Cc2ccccc2)c(=O)[nH]c1=O	i	i	-319.6%	u	-95.6*
CCOC(=O)c1c(S(=O)(=O)NCC(C)c2ccccc2)c(C)n(C)c1C (stereo not given)	i	i	6.7%	3.6%	-12.9
O=[N+]([O-])c1cc(Oc2cccnc2)cc([N+](=O)[O-])c1	i	i	-2.5%	0.4%	83.1
N=c1c(C(=O)NCC2CCCO2)cc2c(=O)n3ccccc3nc2n1C1CCCCC1 (stereo not given)	i	i	u	14.6µM*	-8.9
CCOc1ccccc1CN1CCC(CO)(CCOc2ccccc2)CC1	i	i	-3.1%	-7.2%	-73.3*
COc1ccc(/C=C(/NC(=O)c2ccccc2)C(=O)N2CCOCC2)cc1OC	i	i	-3.3%	9.6%	-67.4*
CCc1ccc2oc(C(=O)NCc3ccncc3)c(C)c2c1	u	11.6µM*	-12.2%	4.5%	-66.4*
CN(C)C(=O)CSc1ccc(S(=O)(=O)N2CCCC2)cn1	i	i	-2.9%	-0.2%	-6.8
Cc1cccc(OS(=O)(=O)NC(=O)OCC2CCCN3CCCCC23)c1 (stereo not given)	i	u	-6.0%	-7.1%	12.6
CCOC(=O)c1c(C)[nH]c(C)c1C(=O)COC(=O)c1cc2ccccc2cc1OC	i	u	-1.7%	7.0%	-11.4
O=C(c1ccccc1)N(C1=NCCCCS1)c1ccccc1	i	u	-6.2%	13.8%	-5.5
Cc1ccccc1N=Cc1cccc(O)c1O	i	u	6.51µM*	u	63.9
CCCNC(=O)CCc1c(C)nc2nc(CNC(=O)c3ccccc3)nn2c1C	i	i	x	x	x
Cc1ccc(CCC(=O)Nc2ncc(Cc3cccc(Cl)c3Cl)s2)o1	0.116µM*	0.517µM*	1.16µM*	u	14.4
CCOC(=O)O[C@@H](C)OC(=O)[C@@H]1N2C(=O)[C@@H](NC(=O)[C@@H](N)c3ccccc3)[C@H]2SC1(C)C	x	x	-2.8%[20.6 µM]	-1.8%[20.6 µM]	x
Cc1[nH]nc(-c2ccc(O)c(C)c2O)c1-c1cnn(-c2ccccc2)c1	i	16.4µM*	0.0%	76.7%	u
CC(=O)Nc1sc(NC(=O)c2ccc(C)cc2)nc1-c1cccs1	i	i	-1.9%	17.4%	-7.4
O=c1c(Cl)c(NCc2ccccc2)cnn1C12CC3CC(CC(C3)C1)C2	i	i	-0.2%	u	-1.3
CCOC(=O)c1c(-c2ccccc2)oc2ccc(O)c(CN3CCCC3)c12	u	u	-0.8%	-1.4%	-60.0*
CCCCN(CC)CCCNC(=O)c1ccc(CS(=O)(=O)c2ccccc2C)o1	i	i	-3.0%	2.4%	17.5
O[C@@H]1CN(CC2CCCCC2)[C@@H](c2ccccc2)C[C@H]1n1cc(C2CC2)nn1	20.6µM*	u	x	x	2.6
C/C=C/COC(=O)c1[nH]c2c(c1C)C(=O)CC(c1ccco1)C2 (stereo not given)	i	i	u	u	65.1
c1ccc2c(c1)CCN(c1nc(CN3CCOCC3)nc3sc4c(c13)CCCC4)C2	u	u	-3.9%	u	-51.3*
CCOC(=O)c1cccc(NC(=O)CCS(=O)(=O)c2ccc(Br)s2)c1	i	i	-2.0%	-0.3%	59.6
COC(=O)Nc1ccc(S(=O)(=O)N2CCCC(C(=O)NC3CCS(=O)(=O)C3)C2)cc1 (stereo not given)	i	i	1.3%	-0.6%	8.4
COc1ccc(N2CCN(C(=O)c3cccc(N4C(=O)C5CC=CC(C)C5C4=O)c3)CC2)cc1 (stereo not given)	i	18.4µM*	-1.5%	22.2%	0.0
Cc1cccc(OCC(=O)Nc2ccccc2N2CCCC2)c1C	u	u	u	u	-4.7
O=S(=O)(c1ccc(Nc2ccc(-c3ccc4c(c3)OCCO4)nn2)cc1)N1CCCC1	i	u	-7.5%	-0.4%	0.0
